Drawing on PubChem BioAssay (NCI), this text covers growth for 15 molecules.

This is part of a sample that, as a whole, favours compounds with a hit. Of some 83,000 tested, about 20% had one in any assay.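 In brief: 96-well plates, 48 h treatment, single concentration, percent growth endpoint.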 A number with no mark means an inactive call. Active and inactive are the calls of the source. The calls were made as follows: active = growth percent below 10; inactive = the rest.

Some test systems named below: NCI-H23 lung; NCI-H226 lung; NCI-H322M lung; HOP-62 NSCLC; NCI-H460 lung; HOP-92 NSCLC; NCI-H522 lung; A549/ATCC NSCLC; COLO 205 colon; 786-0 renal.
Assay in all cases: NCI-60 one-dose screen, 48 h (100 = growth as untreated, 0 = no growth, -100 = all killed)
What all share (settings): 10 µM unless noted

As to `Cc1ccc2[nH]c(=O)c3c(c2c1)Oc1ncn2nc(-c4ccco4)nc2c1C3c1ccc(Cl)cc1` (stereo not drawn), the growth in the test on NCI-H23 lung was 93.3%; with NCI-H226 lung it was 92.4%; in the test on NCI-H322M lung, 96.1%; with HOP-62 NSCLC, 92.1%; in the test on NCI-H460 lung it was 99.9%; in the test on HOP-92 NSCLC it was 78.5%. Moreover, the growth in the test on NCI-H522 lung is 89.5%; with A549/ATCC NSCLC, 96.7%; with COLO 205 colon it was 109%.

Regarding `O=C1NC(=C(Cl)Cl)/C(=N/S(=O)(=O)N2CCC(C3(C(F)(F)F)N=N3)CC2)N1`, the growth in the test with NCI-H23 lung was 45.3%; with NCI-H226 lung it was 106%; in the test on NCI-H322M lung, 95.8%; with NCI-H460 lung, 100%; in the test with HOP-92 NSCLC, 87%; with NCI-H522 lung it was -58% (active). The growth was 106% in the test with A549/ATCC NSCLC, 103% in the test with 786-0 renal and 26% in the test with COLO 205 colon.

Consider `CSc1nc2c(c(=O)[nH]1)C(c1ccc(C)cc1)C=C(C(=O)O)N2` (stereo not drawn), for which the growth with NCI-H23 lung was 98.9%; with NCI-H226 lung it was 104%; in the test on NCI-H322M lung, 101%; with NCI-H460 lung, 106%; in the test with HOP-92 NSCLC, 122%; in the test on NCI-H522 lung, 108%. Besides, the growth is 106% in the test on A549/ATCC NSCLC, 104% with 786-0 renal and 126% with COLO 205 colon.

For `CC1CN(c2oc(-c3ccccc3)nc2C#N)CC(C)O1` (stereo not drawn), the growth in the test on NCI-H23 lung was 112%; in the test with NCI-H226 lung, 92%; with NCI-H322M lung, 99.1%; with NCI-H460 lung it was 99.7%; with HOP-92 NSCLC, 123%; in the test on NCI-H522 lung it was 99.4%. The growth with A549/ATCC NSCLC is 104%; in the test with 786-0 renal it was 99.6%; with COLO 205 colon, 116%.

`Clc1ccc(-c2nc3ccccc3s2)cc1Cl`: the growth in the test on NCI-H23 lung is 94.2%; with NCI-H226 lung, 87.2%; in the test with NCI-H322M lung, 110%; in the test with NCI-H460 lung, 96.4%; in the test with HOP-92 NSCLC, 84.1%; in the test with NCI-H522 lung, 82.7%. The growth with A549/ATCC NSCLC was 97.7%; with 786-0 renal, 103%; with COLO 205 colon, 111%.

Turning to `O=c1cc/c(=N\Nc2ccccc2)c(=O)/c1=N/Nc1ccccc1`, the growth was 93.9% with NCI-H23 lung; 108% with NCI-H226 lung; 93.7% in the test on NCI-H322M lung; 95.7% in the test on NCI-H460 lung; -1.02% (active) with HOP-92 NSCLC; 110% in the test with NCI-H522 lung. The growth with A549/ATCC NSCLC was 123%; in the test on 786-0 renal, 112%; with COLO 205 colon, 137%.

Turning to `O=[N+]([O-])c1ccc(OCCCOc2ccccc2)cc1`, the growth in the test on NCI-H23 lung was 102%; in the test with NCI-H226 lung, 113%; in the test on NCI-H322M lung, 101%; in the test with NCI-H460 lung, 108%; in the test with HOP-92 NSCLC, 121%; in the test on NCI-H522 lung it was 86.3%. Moreover, the growth is 92.4% with A549/ATCC NSCLC, 98.7% with 786-0 renal and 118% in the test with COLO 205 colon.

As to `COc1ccncc1S(=O)(=O)NC(=O)Nc1ccc(Cl)c(Cl)c1`, the growth in the test on NCI-H23 lung is 89%; in the test with NCI-H226 lung, 92.5%; in the test with NCI-H322M lung it was 95%; in the test with NCI-H460 lung it was 104%; in the test with HOP-92 NSCLC, 80.7%; in the test on NCI-H522 lung, 82.5%. The growth is 44.5% in the test on A549/ATCC NSCLC, 94.2% in the test with 786-0 renal and 105% in the test on COLO 205 colon.

`O=C(Nc1ccc2c(c1)OCO2)C(=O)c1c[nH]c2cc(F)ccc12`: the growth was 79.6% in the test with NCI-H23 lung; 73% in the test with NCI-H226 lung; 65.3% with NCI-H322M lung; 41.3% with NCI-H460 lung; 42.2% with HOP-92 NSCLC; 61.2% with NCI-H522 lung. Also, the growth with A549/ATCC NSCLC is 48.9%; in the test with 786-0 renal, 57.7%; in the test on COLO 205 colon it was 83.1%.

In the case of `Cc1ccc2nc(-c3cc4c([nH]c5ccccc54)c(-c4ccc(F)c(F)c4)n3)[nH]c2c1`, the growth in the test with NCI-H23 lung was 84.1%; in the test on NCI-H226 lung, 97.7%; in the test with NCI-H322M lung, 103%; in the test on NCI-H460 lung, 83%; in the test with HOP-92 NSCLC, 99%; in the test with NCI-H522 lung, 65.7%. In addition, the growth with A549/ATCC NSCLC is 79%; in the test with 786-0 renal it was 99.6%; in the test with COLO 205 colon, 88%.

In the case of `O=c1[nH]c2ccc(Br)cc2c2c1C(c1ccc(Cl)cc1)c1c(ncn3nc(-c4ccco4)nc13)O2` (stereo not drawn), the growth was 76.1% with NCI-H23 lung; 65.5% with NCI-H226 lung; 75.3% in the test on NCI-H322M lung; 85.1% with NCI-H460 lung; 37.7% in the test on HOP-92 NSCLC; 69.4% in the test on NCI-H522 lung. The growth is 74.8% in the test on A549/ATCC NSCLC and 91% with COLO 205 colon.

`Fc1ccccc1-c1nc(-c2nc3cc(Cl)c(Cl)cc3[nH]2)c2ccccn12`: the growth with NCI-H23 lung was 69.2%; with NCI-H226 lung, 78.5%; with NCI-H322M lung it was 67.8%; with NCI-H460 lung, 57.3%; with HOP-92 NSCLC, 49.6%; with NCI-H522 lung it was 72.5%. Also, the growth is 72.2% with A549/ATCC NSCLC, 86.4% in the test with 786-0 renal and 89.6% in the test with COLO 205 colon.

As to `CCOC(=O)NNC(=S)Nc1ccccc1`, the growth is 99.5% in the test on NCI-H23 lung; 103% with NCI-H226 lung; 102% in the test with NCI-H322M lung; 108% in the test with NCI-H460 lung; 93.5% in the test with HOP-92 NSCLC; 100% in the test on NCI-H522 lung. The growth in the test on A549/ATCC NSCLC was 96.3%; in the test with 786-0 renal, 103%.

Regarding `COc1ccc2c(c1)[nH]c(=O)c1c3cc(C)c(C)cc3cn21`, the growth in the test with NCI-H23 lung is 51.4%; in the test with NCI-H226 lung it was 37%; in the test with NCI-H322M lung, -25.1% (active); with NCI-H460 lung it was -16.4% (active); in the test with HOP-92 NSCLC, -41.7% (active); in the test with NCI-H522 lung, -55.8% (active). Also, the values for the growth in the test on A549/ATCC NSCLC, in the test on 786-0 renal and with COLO 205 colon were -4.9% (active), 30.9% and -48% (active), respectively.

As to `CC1CCC(C)N(C)C1` (stereo not drawn), the growth in the test with NCI-H23 lung was 104%; in the test with NCI-H226 lung, 101%; with NCI-H322M lung, 100%; in the test on NCI-H460 lung, 109%; with HOP-92 NSCLC it was 84.4%; with NCI-H522 lung, 104%. Also, the growth was 103% with A549/ATCC NSCLC, 94.4% in the test with 786-0 renal and 110% in the test on COLO 205 colon.
